Inconclusive results are not listed. The source made the active and inactive calls. How the source made its calls, unless noted: active means hit-call score of the fitted dose curve at least 0.9, where 1 is the maximum; inactive means score below 0.9.

Experimental findings from PubChem BioAssay (EPA / NIEHS) are described below.

In one experiment the test system is TTR (gene 7276). Put plainly: CCTE_GLTED_hTTR_0.125uM: CCTE's human Transthyretin (hTTR) Inhibition Assay, with 0.125uM TTR, Great Lakes Toxicology and Ecology Division (GLTED) Lab (AID 2284431).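 Further: hits lower the fluorescence signal relative to DMSO baseline.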 In a few lines: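 Cell-free displacement of the fluorescent probe ANSA from human TTR (0.125uM) after 2 h incubation with test chemical. Fluorescence read at 380 nm excitation/475 nm emission; loss of signal fitted relative to DMSO baseline.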

Experiment [1] relates to SRY-box transcription factor 2 (SOX2) Protein Expression, Deisenroth Lab, SOX2 (gene 6657). Kind of experiment: CCTE_Deisenroth_DEVTOX-GLR_Endo_SOX2: CCTE's DevTox GLR-Endo Assay Evaluation of SRY-box transcription factor 2 (SOX2) Protein Expression, Deisenroth Lab (AID 2284412; active means hit-call score of the fitted dose curve at least 0.9, where 1 is the maximum). In a few lines:
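RUES2-GLR human pluripotent cells were seeded 24 h, then differentiated 48 h with two chemical exposures 24 h apart. Cells were fixed, nuclei stained and imaged by high-content microscopy. Endpoint is %SOX2+ cells over cell count, minus 0.2% DMSO control; 10-point series 1 nM–200 uM.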

In experiment [2] the test system is SRY-box transcription factor 17 (SOX17) Protein Expression, Deisenroth Lab, SOX17 (gene 64321). Put plainly: CCTE_Deisenroth_DEVTOX-GLR_Endo_SOX17: CCTE's DevTox GLR-Endo Assay Evaluation of SRY-box transcription factor 17 (SOX17) Protein Expression, Deisenroth Lab (AID 2284413). An outline of the steps:
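Seed RUES2-GLR cells 24 h; start endoderm differentiation; dose at 0 and 24 h (1 nM - 200 uM, 10 points); fix at 48 h, stain nuclei, image 5 fields/well; compute SOX17+/total cells vs 0.2% DMSO.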

For experiment [3], the system named is Brachyury (BRA) Protein Expression, TBXT (gene 6862). Kind of experiment: CCTE_Deisenroth_DEVTOX-GLR_Endo_BRA: CCTE's DevTox GLR-Endo Assay Evaluation of Brachyury (BRA) Protein Expression, Deisenroth Lab (AID 2284417). An outline of the steps:
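RUES2-GLR human pluripotent cells, seeded 24 h, then differentiated 48 h in defined media with two chemical exposures 24 h apart (10-point series, 1 nM - 200 uM). Fixed, nuclear-stained, imaged; endpoint is percent BRA+ cells minus 0.2% DMSO control.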

Experiment [4] is described as follows: CCTE_Deisenroth_DEVTOX-GLR_Endo_CellCount: Viability Assessment in CCTE's DevTox GLR-Endo Assay, Deisenroth Lab (AID 2284420). In a few lines:
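RUES2-GLR human pluripotent cells seeded 24 h, then differentiated 48 h with two chemical exposures at 24 h intervals (10-point, 1 nM - 200 uM). Fixed, nuclear-stained, imaged; nuclei counts give % change in cell count versus 0.2% DMSO.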

Experiment [5] relates to SRY-box transcription factor 17 (SOX17) Protein Expression, Deisenroth Lab, SOX17 (gene 64321). Put plainly: CCTE_Deisenroth_DEVTOX-GLR_Pluri_SOX17: CCTE's DevTox GLR-Pluri Assay Evaluation of SRY-box transcription factor 17 (SOX17) Protein Expression, Deisenroth Lab (AID 2284427; active means hit-call score of the fitted dose curve at least 0.9, where 1 is the maximum). An outline of the steps: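 RUES2-GLR human pluripotent cells were seeded 24 h, then differentiated 48 h in defined media with two chemical exposures 24 h apart (10-point series, 1 nM - 200 uM). Fixed, nuclear-stained cells were imaged; %SOX17+ cells minus 0.2% DMSO control reported.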

The subject of experiment [6] is SRY-box transcription factor 2 (SOX2) Protein Expression, Deisenroth Lab, SOX2 (gene 6657). Put plainly: CCTE_Deisenroth_DEVTOX-GLR_Pluri_SOX2: CCTE's DevTox GLR-Pluri Assay Evaluation of SRY-box transcription factor 2 (SOX2) Protein Expression, Deisenroth Lab (AID 2284428). An outline of the steps: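 Human pluripotent RUES2-GLR cells were seeded 24 h, then differentiated 48 h in defined media with two chemical doses at 24-h intervals (10-point, 1 nM–200 uM). Nuclear-stained cells were imaged; SOX2+ cells/cell count gave percent change versus 0.2% DMSO control.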

Experiment [7] relates to Brachyury (BRA) Protein Expression, Deisenroth Lab, TBXT (gene 6862). Kind of experiment: CCTE_Deisenroth_DEVTOX-GLR_Pluri_BRA: CCTE's DevTox GLR-Pluri Assay Evaluation of Brachyury (BRA) Protein Expression, Deisenroth Lab (AID 2284429; active means hit-call score of the fitted dose curve at least 0.9, where 1 is the maximum). In a few lines: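 An inducible fluorescent BRA reporter in RUES2-GLR cells tracks mesoderm differentiation. Compounds (10 concentrations, 1 nM - 200 uM) are dosed twice within a 48-h differentiation. The endpoint subtracts the 0.2% DMSO control from percent BRA+ cells.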

A short description of experiment [8]: CCTE_Deisenroth_DEVTOX-GLR_Pluri_CellCount: Viability Assessment in CCTE's DevTox GLR-Pluri Assay Evaluation of Total Cell Counts, Deisenroth Lab (AID 2284430). In a few lines: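 RUES2-GLR human pluripotent cells, seeded 24 h, then differentiated 48 h with two chemical exposures 24 h apart; 10-point series 1 nM - 200 uM. Fixed, nuclear-stained, imaged (5 fields/well); nuclei count as % change vs 0.2% DMSO.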

For the compound `CN(C)c1ccc(C(=C2C=CC(=[N+](C)C)C=C2)c2ccc(N(C)C)cc2)cc1`, in the experiment with TTR (gene 7276), the AC50 (in general, the midpoint of the concentration-response curve, whichever way the signal moves) was 21.6 µM (active).
For the compound `CO[C@H]1/C=C/O[C@@]2(C)Oc3c(C)c(O)c4c(O)c(c(/C=N/N5CCN(C)CC5)c(O)c4c3C2=O)NC(=O)/C(C)=C\C=C\[C@H](C)[C@H](O)[C@@H](C)[C@@H](O)[C@@H](C)[C@H](OC(C)=O)[C@@H]1C`, the AC50 was 83.6 µM (active) in experiment [1]; 70.3 µM (active) in experiment [2]; 88.8 µM (active) in experiment [3]; 41.5 µM (active) in experiment [4]; 137 µM (active) in [5]; 59.9 µM (active) in experiment [7]. Also, in [8], the AC50 is 19.8 µM (active). Also, the outcome in experiment [6] was inactive.
Regarding `COCC(C)OCC(C)OCC(C)O` (configuration not stated), the call in the experiment on TTR (gene 7276) was inactive.
`CCCCCCCCOC(=O)c1cc(O)c(O)c(O)c1`: the AC50 in the experiment on TTR (gene 7276) was 0.512 µM (active).
The same measure, in the same setting: in the case of `O=C(O)Cc1cc(I)c(Oc2ccc(O)c(I)c2)c(I)c1` it was 0.0224 µM (active); in that of `CCCCCCCCCC(=O)O`, 7.04 µM (active); in that of `CC(C)(c1cc(Br)c(O)c(Br)c1)c1cc(Br)c(O)c(Br)c1`, 0.0228 µM (active).
Still for that read-out and setting: in the case of `Cc1oc2c(NC(=O)c3c(Cl)cccc3Cl)cccc2c1C(C)(C)O` it was 1.47 µM (active).
On to `CC/C(=C(/CC)c1ccc(O)cc1)c1ccc(O)cc1`, for which the AC50 is 2.78 µM (active) in [1]; 0.65 µM (active) in experiment [2]; 0.891 µM (active) in [3]; 1.58 µM (active) in experiment [4]; 1.83 µM (active) in experiment [5]; 7.85 µM (active) in [6]. Further, the AC50 in experiment [7] is 1.9 µM (active); in experiment [8] it was 1.45 µM (active); in the experiment with TTR (gene 7276), 0.021 µM (active).
For the compound `CCCOC(=O)c1cc(O)c(O)c(O)c1`, in the experiment with TTR (gene 7276), the AC50 was 0.26 µM (active).
Turning to `CCCCCc1ccc(N)cc1`, the half-maximal activity concentration (AC50) in the experiment with TTR (gene 7276) was 26.3 µM (active).
Regarding `OCCO`, the call in experiment [2], in experiment [3], in experiment [4], in experiment [6], in experiment [7] and in experiment [8] was inactive.
On to `CCCCCCCCOc1ccc(C(=O)c2ccccc2)c(O)c1`, for which, in the experiment with TTR (gene 7276), the AC50 is 25 µM (active).
As to `CCCCOC(=O)c1ccc(O)cc1`, the AC50 is 152 µM (active) in experiment [1]; 56.3 µM (active) in experiment [2]; 66.5 µM (active) in experiment [3]; 37.9 µM (active) in experiment [4]; 51.6 µM (active) in experiment [5]; 21.6 µM (active) in experiment [6]. The AC50 was 89.2 µM (active) in experiment [7], 19.8 µM (active) in experiment [8] and 2.26 µM (active) in the experiment with TTR (gene 7276).
